# Compounds with a hit are over-represented: about 4.1% of the library has one in this group of screens.
# hcDAF12 agonist – activators of H. contortus DAF-12 nuclear receptor; HEK293 hcDAF-12 lit1-tk-luc reporter, luminescence; 0% DMSO, 100% Δ7-dafachronic acid; activation, % at 6.8 µM; 1.4% of 370,000 active;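 active means activation above the mean of all tested compounds plus 3 SD, cut at about 5.5% in these data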;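 further: 100% = response to 3 µM Δ7-dafachronic acid high control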
# DAX1 inh-1 – inhibits human nuclear receptor DAX1 | P51843 | HEK293 Gal4-DAX1 luciferase reporter, luminescence | inhibition, % at 6.75 µM | 0.99% of 340,000 active | AID 504766;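 active means inhibition above the mean over all tested compounds plus 3 SD, cut at about 4.2% in these data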;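 further: 0% = DAX1-transfected cells with DMSO and 100% = empty-vector control cells with DMSO; inhibition shows as a rise in luminescence from relieved DAX1 repression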
# ssDAF12 agonist – S. stercoralis DAF-12 activation, primary screen. HEK293 ssDAF-12/GRIP1 lit1-tk-luc reporter, luminescence; % of 3 µM dafachronic acid response. activation, % at 6.8 µM. 1% of 370,000 active;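 active means activation above the mean over all tested compounds plus 3 SD, cut at about 0.9% in these data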;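 further: 0% = DMSO-only wells and 100% = 3 µM delta7-dafachronic acid wells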
# hgDAF-12 ag – agonists of H. glycines DAF-12 nuclear receptor; HEK293 GAL4-hgDAF12 UAS-luciferase reporter, agonist luminescence; normalized to butyrate control; activation, % at 6.8 µM; 1.8% of 370,000 active; AID 687014;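 active means activation above a cutoff set at the mean of all screened compounds plus 3 SD, cut at about 10% in these data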;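 further: 0% = DMSO wells and 100% = sodium butyrate wells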
# DAX1 inh-2 – inhibitors of DAX1 repression of SF-1 activated StAR promoter; AID 652010; 1.1% of 370,000 active; HEK293T StAR-luciferase reporter, SF-1/DAX-1 repression relief; inhibition, % at 6.8 µM;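 active means inhibition above the mean over all tested compounds plus 3 SD, cut at about 3.6% in these data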;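 further: 0% = DAX-1 cells with DMSO and 100% = cells lacking DAX-1 with DMSO; higher inhibition means more luminescence from relief of DAX-1 repression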
# DAX1 conf – NR0B1 (human) inhibition, confirmation; shares compounds with DAX1 inh-2; HEK293T StAR-promoter luciferase reporter, SF-1/DAX-1 repression; inhibition, % at 6.8 µM; 87% of 2,400 active; AID 652134;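 active means inhibition above the average of every tested compound plus 3 SD, cut at about 3.8% in these data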;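 further: 0% = DAX-1 cells with DMSO and 100% = no DAX-1 control cells with DMSO; active compounds raise luminescence by relieving repression of the StAR reporter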
# Target sequence (P51843 whole entry, looked up): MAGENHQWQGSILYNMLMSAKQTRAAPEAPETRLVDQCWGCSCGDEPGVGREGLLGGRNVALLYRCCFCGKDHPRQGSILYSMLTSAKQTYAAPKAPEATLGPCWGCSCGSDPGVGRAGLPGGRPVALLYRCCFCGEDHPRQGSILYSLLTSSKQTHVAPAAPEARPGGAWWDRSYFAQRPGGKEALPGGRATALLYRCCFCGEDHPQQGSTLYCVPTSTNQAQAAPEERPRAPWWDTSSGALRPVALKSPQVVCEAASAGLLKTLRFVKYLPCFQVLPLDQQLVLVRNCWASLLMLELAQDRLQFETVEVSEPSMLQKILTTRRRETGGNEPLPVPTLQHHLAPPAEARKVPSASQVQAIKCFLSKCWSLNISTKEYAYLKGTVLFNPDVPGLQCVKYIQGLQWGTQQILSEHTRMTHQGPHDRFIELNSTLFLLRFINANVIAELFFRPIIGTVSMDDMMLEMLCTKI
# SF1 AF2mut Luc – counter-screen for DAX1 inhibitors: nonselective inhibitors with SF-1 AF2 mutant | AID 652136 | shares compounds with DAX1 inh-2 | HEK293 StAR-luciferase, luminescence | 78% of 2,400 active | inhibition, % at 6.8 µM;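 active means inhibition above the mean of all tested compounds plus 3 SD, cut at about 3% in these data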;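 further: 0% = DAX-1 transfected cells with DMSO and 100% = cells without DAX-1 with DMSO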
# LXR ag – activates human LXR-beta, counter-screen for hcDAF-12 agonists; shares compounds with hcDAF12 agonist; HEK293 Gal4-LXR tk-luc reporter, luminescence, 24 h; normalized: DMSO 0%, positive control 100%; activation, % at 6.8 µM; 3,400 tested, under 10 active; AID 743027;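 active means mean percent activation of the reporter above a cutoff set as the average over tested compounds plus their standard deviation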
# hcDAF12 conf – confirmation of H. contortus DAF-12 agonists; shares compounds with hcDAF12 agonist; HEK293 hcDAF-12 lit1-tk-luc reporter, luminescence; % of Δ7-dafachronic acid response; activation, % at 6.8 µM; 61% of 3,400 active; AID 743032;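 active means mean activation across triplicate tests above the threshold derived from the earlier primary screen, cut at about 5.5% in these data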;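 further: 0% = DMSO only wells and 100% = 3 µM Δ7-dafachronic acid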
# hgDAF12 conf – hgDAF-12 agonism, confirmation assay | shares compounds with hgDAF-12 ag | HEK293 GAL4-hgDAF12 luciferase reporter, agonist mode; percent of butyrate response | activation, % at 6.8 µM | 80% of 3,300 active;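 active means mean activation over triplicate wells above the hit cutoff derived from the earlier primary screen, cut at about 11% in these data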;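 further: 0% = DMSO low control and 100% = 2 mM sodium butyrate high control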
# LXRb DAF12 ctr – counter-screen for DAF-12 agonists: agonists of human LXR-beta; shares compounds with hgDAF-12 ag; HEK293 Gal4-LXR luciferase reporter, 24 h; activation, % at 6.8 µM; 3,300 tested, under 10 active;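 active means mean activation of the triplicate above a set limit carried over from the primary screen, none filed active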
# An asterisk follows results filed as active; / = not tested or not shown.
SMILES,hcDAF12 agonist,DAX1 inh-1,ssDAF12 agonist,hgDAF-12 ag,DAX1 inh-2,DAX1 conf,SF1 AF2mut Luc,hgDAF12 conf,LXRb DAF12 ctr,others
CC(C)CN(CC(C)C)C(=O)c1cn(C(C)c2ccccc2)nn1 (centres undefined),0,/,-2,-2,1,/,/,/,/,
CCN(CC)C(=O)c1ccc2c(c1)NC(=O)C(C)(C)O2,-3,/,-1,1,1,/,/,/,/,
Cc1ccnc(NC(=O)COc2ccccc2[N+](=O)[O-])c1,7.4*,0,1.1*,14*,4.9*,13*,5.2*,12*,1,LXR ag=1;hcDAF12 conf=4
Cc1cccc(-n2ncc3c(NC4CCCCC4)ncnc32)c1,7.8*,1,0,25*,6.8*,13*,7.5*,12*,1,LXR ag=2;hcDAF12 conf=6.2*
O=C(N/N=C\c1cc2c(cc1[N+](=O)[O-])OCO2)c1cccs1,0,3,0,2,2,/,/,/,/,
N#C/C(=C\c1c(Cl)cccc1Cl)c1nc2ccccc2[nH]1,3,-1,0,0,0,/,/,/,/,
Fc1cccc(Cc2c(-c3ccc(Cl)cc3)nc3ccc(Br)cn23)c1,4,/,-1,18*,4.7*,2,1,1,0,
Cc1cccnc1NC(=O)c1ccc2c(c1)OCO2,3,1,-1,2,1,/,/,/,/,
COCCNC(=O)Cn1nc(-c2ccccc2)c2ccccc2c1=O,-3,0,-1,1,0,/,/,/,/,
CCCCNC(=O)C1(C(C)=O)CC(C(=O)OCC)=NO1 (centres undefined),-1,/,-1,2,0,/,/,/,/,
CC(=O)c1ccc(Nc2cc(C)nc3ccccc23)cc1,-2,-2,-1,-4,-1,/,/,/,/,
O=C(Nc1ccccn1)c1ccc2c(=O)n3c(nc2c1)CCCCC3,5,-1,0,20*,6.2*,7.7*,3.8*,15*,1,
Cc1noc(C)c1-c1ccc(C(=O)Nc2ccccc2)c2occc12,5,/,1.0*,18*,9.7*,12*,2,13*,1,
CC(=O)c1ccc(N=Nc2ccc(C)cc2)cc1,6.4*,0,0,15*,6.6*,9.5*,3,8,1,
CCc1nnc(NC(=O)CSc2nc3[nH]ncc3c(=O)[nH]2)s1,1,0,-1,0,0,/,/,/,/,
O=C(Nc1ccc(Cl)cn1)c1cc2ccccc2o1,13*,2,2.7*,14*,4.8*,14*,6.8*,20*,1,LXR ag=1;hcDAF12 conf=16*
N=C1N(c2ccccc2)C(=S)C(=Nc2ccccc2)N1c1ccccc1,9.8*,3,0,17*,8.6*,-5,-3,7,0,LXR ag=0;hcDAF12 conf=1
O=C(Nc1cnn(C23CC4CC(CC(C4)C2)C3)c1)c1cnn2cccnc12,4,0,1.2*,14*,5.8*,10*,5.9*,15*,1,
Cc1onc(-c2c(F)cccc2Cl)c1C(=O)NC1CC1,1,0,-1,0,1,/,/,/,/,
